# Inconclusive results are not listed. Where a call stands in place of a potency, no number is given. Calls of active or inactive are those of the source. Calls follow the shape of the dose curve; as a rule, active = well fitted cell-killing curve with a large enough effect; inconclusive = small, poorly fitted or top-dose-only effect; inactive = flat fitted curve, though single readings scatter.
# Experiment: qHTS assay to identify small molecule inhibitors of chordoma cells - UCH-2 (AID 1259356)
# Conditions: UCH-2 chordoma viability, CellTiter-Glo ATP luminescence, 48 h; series mostly up to 46.1 µM
row,SMILES,Potency
1,CCCCC(O)c1ccccc1 (stereo not drawn),inactive
2,CN1C(=O)C[C@@H](C(=O)N[C@@H](Cc2cnc[nH]2)C(=O)N2CCC[C@H]2C(N)=O)NC1=O,inactive
3,CC(/C=C/C=C(\C)C(=O)O[C@@H]1O[C@H](CO[C@@H]2O[C@H](CO)[C@@H](O)[C@H](O)[C@H]2O)[C@@H](O)[C@H](O)[C@H]1O)=C\C=C\C=C(C)\C=C\C=C(/C)C(=O)O[C@@H]1O[C@H](CO[C@@H]2O[C@H](CO)[C@@H](O)[C@H](O)[C@H]2O)[C@@H](O)[C@H](O)[C@H]1O,inactive
4,NC[C@H]1O[C@H](O[C@H]2[C@H](O)[C@@H](O[C@H]3O[C@H](CO)[C@@H](O)[C@H](N)[C@H]3O)[C@H](N)C[C@@H]2N)[C@H](N)C[C@@H]1O,inactive
5,CN[C@@H]1[C@H](O[C@H]2[C@H](O[C@H]3[C@H](O)[C@@H](O)[C@H](N=C(N)N)[C@@H](O)[C@@H]3N=C(N)N)O[C@@H](C)[C@]2(O)C=O)O[C@@H](CO)[C@H](O)[C@H]1O,inactive
6,CCCCCCCCCCCC(=O)OCC(O)CO (stereo not drawn),inactive
7,CN1C(C(=O)Nc2ccccn2)C(=O)c2sc(Cl)cc2S1(=O)=O (stereo not drawn),inactive
8,F[Si-2](F)(F)(F)(F)F,inactive
9,COc1ccc(/C=C/C(=O)O)cc1,inactive
10,COC(=O)CC[C@H](N)C(=O)O,inactive
11,CCCCCCCCCCCCCC(=O)OCC(COP(=O)([O-])OCC[N+](C)(C)C)OC(=O)CCCCCCCCCCCCC (stereo not drawn),inactive
12,C[C@@H](O)[C@H]1C(=O)N2C(C(=O)[O-])=C(SC3Cn4cnc[n+]4C3)[C@H](C)[C@H]12 (stereo partly drawn),inactive
13,CC(=O)O[C@@H]1CC2CCC1(C)C2(C)C (stereo partly drawn),inactive
14,O=C(CCCN1CCN2CCCC2C1)c1ccc(F)cc1 (stereo not drawn),inactive
15,CCc1ncnc2cc(OC)c(OC)cc12,inactive
16,O=C(NNCS(=O)(=O)O)c1ccncc1,inactive
17,O=C1c2c(O)cccc2[C@H]([C@@H]2O[C@H](CO)[C@@H](O)[C@H](O)[C@H]2O)c2cc(CO)cc(O)c21,inactive
18,O=C(CO)[C@@H](O)[C@H](O)[C@@H](O)C(=O)O,inactive
19,NC(=O)CC[C@@H]1NC(=O)[C@H](Cc2ccccc2)NC(=O)[C@H](Cc2ccc(O)cc2)NC(=O)[C@@H](N)CSSC[C@@H](C(=O)N2CCC[C@H]2C(=O)N[C@@H](CCCN=C(N)N)C(=O)NCC(N)=O)NC(=O)[C@H](CC(N)=O)NC1=O,inactive

row,SMILES,Potency
1,CC(=O)N[C@@H]1C(O[C@H]2O[C@H](C(=O)O)C(O)[C@H](O)[C@H]2O)[C@H](O)[C@@H](CO)O[C@H]1O[C@@H]1C(C(=O)O)O[C@@H](O[C@H]2[C@H](O)[C@@H](CO)OC(O)[C@@H]2NC(C)=O)[C@H](O)[C@H]1O (stereo partly drawn),inactive
2,CC(C)[C@@H]1CC[C@@H](C)C[C@H]1OC(=O)c1ccccc1O,inactive
3,COc1ccc(/C=C/C(=O)OCCC(C)C)cc1,inactive
4,CC(C)N1CCN(c2ccc(OC[C@H]3CO[C@](Cn4cncn4)(c4ccc(Cl)cc4Cl)O3)cc2)CC1,inactive
5,CCCCCCCCCCCCCCCCCC[N+](C)(C)CCC[Si](OC)(OC)OC,inactive
6,COc1ccc2nc(NC(=O)Nc3ccccc3)sc2c1,inactive
7,C[C@]12CCC(=O)C[C@@H]1CC[C@@H]1[C@@H]2CC[C@]2(C)C=CC[C@@H]12,inactive
8,C=CC[N+]1([C@H]2C[C@H]3[C@@H]4CC[C@H]5C[C@H](O)[C@@H](N6CCOCC6)C[C@]5(C)[C@H]4CC[C@]3(C)[C@H]2OC(C)=O)CCCC1,inactive
9,C[C@@](Cc1ccc(O)c(O)c1)(NN)C(=O)O,inactive
10,OCCCNc1ccccc1,inactive
11,CCCCCCCCCCCC(=O)OC[C@@H](O)C1OC[C@H](O)[C@H]1O (stereo partly drawn),inactive
12,NC(=O)OCC(O)COc1ccc(Cl)cc1 (stereo not drawn),inactive
13,COc1ccc(-c2noc(CC(=O)O)c2-c2ccc(OC)cc2)cc1,inactive
14,O=C[C@H](O)[C@@H](O)[C@@H](O)[C@H](O)CO,inactive
15,C=N[C@@H](C(=O)N[C@@H]1C(=O)N2[C@@H]1SC(C)(C)[C@@H]2C(=O)O)c1ccccc1,inactive
16,NC(Cc1ccccc1)C(=O)O (stereo not drawn),inactive
17,CO[C@H]1C[C@H](O[C@@H]2/C(C)=C/C[C@@H]3C[C@@H](C[C@]4(CC[C@H](C)[C@@H](C5CCCCC5)O4)O3)OC(=O)[C@@H]3C=C(C)/C(=N/O)[C@H]4OC/C(=C\C=C\[C@@H]2C)[C@]43O)O[C@@H](C)[C@@H]1O,inactive
18,CC1(C)S[C@@H]2[C@H](NC(=O)C3(N)CCCCC3)C(=O)N2[C@H]1C(=O)O,inactive
19,CO/N=C(\C(=O)N[C@@H]1C(=O)N2C(C(=O)O)=C(CSc3nc(C)c(CC(=O)O)s3)CS[C@H]12)c1csc(N)n1,inactive

# Source: PubChem BioAssay (NCATS)
